Where a name gives a salt, the structure may show the parent alone. ± gives the standard deviation of the averaged measurements.
Tested on: E. coli TESEC Mtb Alr
Assay: growth (OD600 after 10 h); higher = more growth (less inhibition)
Settings: arabinose 100 nM; compound 0.1 mM; raw OD600 reference: median of DMSO wells 0.413, cell-free background 0.052
Experimental: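 TESEC Mtb Alr E. coli (ΔaraC ΔtolC ΔentC Δalr ΔdadX, arabinose-inducible Mtb Alr) or the Alr+ wild-type control strain, grown in defined M9-fructose medium without D-alanine in 96-well plates with Prestwick library compounds at 0.1 mM and 1% DMSO. Low Alr induction is 0.1 µM arabinose and high induction is 10 mM arabinose.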

For `CC(=O)N(O)CCCCCNC(=O)CCC(=O)N(O)CCCCCNC(=O)CCC(=O)N(O)CCCCCN` [Deferoxamine mesylate], which growth is on record?
The growth was 0.113 ± 0.046.

With `O=c1cc(-c2ccc(O)c(O)c2)oc2cc(O)cc(O)c12` [Luteolin] as the compound, how does the growth read?
The growth was 0.152 ± 0.019.

How did the growth turn out when `Nc1nc(=O)c2nc(CNc3ccc(C(=O)N[C@@H](CCC(=O)O)C(=O)O)cc3)cnc2[nH]1` [Folic acid] was run?
Its growth is 0.407 ± 0.011.

Which growth does the source give for `O=C(O)CNC(=O)C(CS)Cc1ccccc1` (stereo unspecified) [Thiorphan] here?
The growth was 0.409 ± 0.0074.

Which growth does the source give for `CC1(C)S[C@@H]2[C@H](NC(=O)[C@H](NC(=O)N3CCNC3=O)c3ccccc3)C(=O)N2[C@H]1C(=O)O` [Azlocillin sodium salt] here?
Its growth is 0.403 ± 0.017.

`Clc1cnccn1` [2-Chloropyrazine] was tested. Which growth did it give?
Its growth is 0.4217 ± 0.0015.

`O=C(C1CCCCC1)N1CC(=O)N2CCc3ccccc3C2C1` (stereo unspecified) [Praziquantel] was tested. Which growth did it give?
The growth was 0.382 ± 0.0029.

`C#C[C@]1(O)CC[C@H]2[C@@H]3CCC4=CC(=O)CC[C@@H]4[C@H]3CC[C@@]21CC` [Norgestrel-(-)-D] was tested. Which growth did it give?
The growth was 0.413 ± 0.018.

How did the growth turn out when `CCCCOc1ccc(C(=O)CCN2CCCCC2)cc1` [Dyclonine hydrochloride] was run?
The growth was 0.408 ± 0.0048.

Which growth does the source give for `CC1CCc2c(N3CCC(O)CC3)c(F)cc3c(=O)c(C(=O)O)cn1c23` (stereo unspecified) [Nadifloxacin] here?
Its growth is 0.0535 ± 0.00072.

With `OC(c1cc(C(F)(F)F)nc2c(C(F)(F)F)cccc12)C1CCCCN1` (stereo unspecified) [Mefloquine hydrochloride] as the compound, how does the growth read?
Its growth is 0.199 ± 0.23.

Source: the supplement of paper PMC9262897, “Low-cost anti-mycobacterial drug discovery using engineered E. coli” (Nature Communications, 2022)
